# Most compounds without a hit are left out; they make up all but 0.86% or so of the library.
# TLR4-MyD88 BLA: blocks binding of human TLR4 to MyD88; O00206+Q99836; HeLa CL3-4 TLR4/MyD88 BLA complementation, FRET ratio; inhibition, % at 8.4 µM; hit rate 0.18% among 200,000; in the data active means inhibition above about 25%
# NOD2-RIPK2 inh: inhibitors of human NOD2-RIPK2 interaction; O43353; CHO BLA complementation NOD2-RIPK2, CCF4 ratio; inhibition, % at 4.98 µM; hit rate 0.38% among 360,000; AID 624267; in the data active means inhibition above about 21%
# IDE inh: cellular human IDE inhibition; inhibition, % at 5.59 µM; hit rate 0.41% among 320,000; P14735; HEK cells, FAbetaB cleavage, fluorescence polarization; AID 434962;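 active means percent inhibition above the average of all tested compounds plus 3 SD, set per screening campaign, cut at about 16% in these data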;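 further: IDE supplied by intact live HEK cells; FP after avidin binding of uncleaved biotin substrate so inhibition keeps polarization high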
# Target sequence (P14735 whole entry, looked up): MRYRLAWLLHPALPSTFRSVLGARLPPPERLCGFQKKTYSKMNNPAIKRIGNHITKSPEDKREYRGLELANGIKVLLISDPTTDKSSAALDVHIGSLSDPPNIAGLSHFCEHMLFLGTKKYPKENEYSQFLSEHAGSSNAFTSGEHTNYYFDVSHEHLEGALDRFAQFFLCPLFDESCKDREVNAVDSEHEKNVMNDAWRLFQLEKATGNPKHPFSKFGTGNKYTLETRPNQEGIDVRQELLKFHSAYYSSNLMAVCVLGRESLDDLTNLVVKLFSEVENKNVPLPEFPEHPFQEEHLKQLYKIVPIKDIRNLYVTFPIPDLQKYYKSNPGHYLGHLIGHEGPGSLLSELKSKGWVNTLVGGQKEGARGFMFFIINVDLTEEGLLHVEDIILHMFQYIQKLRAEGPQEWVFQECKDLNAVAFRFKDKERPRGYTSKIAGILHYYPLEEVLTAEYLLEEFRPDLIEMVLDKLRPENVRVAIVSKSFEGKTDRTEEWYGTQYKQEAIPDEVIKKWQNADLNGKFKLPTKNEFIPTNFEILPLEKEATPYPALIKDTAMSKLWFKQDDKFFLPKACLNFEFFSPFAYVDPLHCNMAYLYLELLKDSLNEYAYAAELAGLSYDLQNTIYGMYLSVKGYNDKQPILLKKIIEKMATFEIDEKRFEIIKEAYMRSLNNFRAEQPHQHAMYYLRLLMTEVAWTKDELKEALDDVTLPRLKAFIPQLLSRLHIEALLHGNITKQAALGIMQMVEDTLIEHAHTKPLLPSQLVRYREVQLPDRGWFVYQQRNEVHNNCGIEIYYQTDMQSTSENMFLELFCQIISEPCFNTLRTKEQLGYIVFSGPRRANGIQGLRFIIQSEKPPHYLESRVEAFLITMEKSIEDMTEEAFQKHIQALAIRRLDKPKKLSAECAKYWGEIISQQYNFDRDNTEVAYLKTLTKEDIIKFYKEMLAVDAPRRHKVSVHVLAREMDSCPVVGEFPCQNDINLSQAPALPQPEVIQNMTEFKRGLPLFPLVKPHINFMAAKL
# TLR9-MyD88 inh: inhibitors of human TLR9-MyD88 binding. CHO BLA complementation TLR9-MyD88, CCF4 FRET ratio. inhibition, % at 4.98 µM. hit rate 0.21% among 340,000. AID 504734;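 active means inhibition above the mean over all tested compounds plus 3 SD, cut at about 21% in these data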
# IDE cell activ: IDE (human) activation, cell-based. P14735. HEK cells, FAbeta-B cleavage, fluorescence polarization; 0% vehicle, 100% cell-free pure enzyme wells. activation, % at 5.96 µM. hit rate 0.073% among 340,000;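 active means activation above the mean of all tested compounds plus 3 SD, set per screening campaign, cut at about 17% in these data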
# TLR4-MyD88 conf: TLR4-MyD88 interaction inhibition confirmed; shares compounds with TLR4-MyD88 BLA; HeLa CL3-4 BLA complementation, CCF4 FRET ratio; inhibition, % at 8.4 µM; hit rate 50% among 350; AID 941;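 active means mean inhibition across three repeat runs above about 25% carried over from the earlier screen, limit read from the data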
# BLA inhibitor ct: counter-screen for TLR4-MyD88 inhibitors: beta-lactamase reporter inhibitors. HeLa BLA reporter, CCF4 FRET ratio. shares compounds with TLR4-MyD88 BLA. hit rate 63% among 350. inhibition, % at 8.4 µM;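 active means mean inhibition over three repeats above about 26% taken from the earlier screen, limit read from the data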;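 further: HeLa cells stably expressing beta-lactamase reporter as counterscreen for TLR4-MyD88 inhibitors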
# IDE inh confirm: confirmation of human insulin-degrading enzyme inhibitors in cells; shares compounds with IDE inh; HEK cells, FAbetaB cleavage, fluorescence polarization; inhibition, % at 5.59 µM; hit rate 51% among 1,200;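 active means mean inhibition across triplicate wells above the cutoff set by the earlier primary insulin-degrading enzyme screen, cut at about 16% in these data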
# HEK293 tox: HEK cell cytotoxicity, counter-screen for IDE inhibitors. shares compounds with IDE inh. AID 449730. inhibition, % at 5.59 µM. hit rate 28% among 1,200. HEK293 cytotoxicity, ATP luminescence; in the data active means inhibition above about 22%
# TLR9-MyD88 cf: TLR9-MyD88 interaction inhibition, confirmation; shares compounds with TLR9-MyD88 inh; CHO TLR9/MyD88 BLA complementation, CCF4 FRET ratio; hit rate 51% among 680; inhibition, % at 4.98 µM; AID 540250;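 active means mean inhibition across three repeats above about 21% taken from the earlier screen, limit read from the data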;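 further: blue over green emission ratio reports constitutive TLR9 MyD88 association via BLA complementation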
# BLA counter-1: beta-lactamase reporter inhibition, counter-screen artifact; hit rate 7% among 680; inhibition, % at 4.98 µM; CHO-BLA cells, CCF4 FRET ratio, BLA reporter; shares compounds with TLR9-MyD88 inh;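 active means mean inhibition above a 50% cutoff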;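 further: counterscreen of TLR9-MyD88 hits on CMV-driven BLA in CHO-K1 cells; higher means less blue over green ratio so more BLA blockade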
# TLR9 CHO cytotox: counter-screen for TLR9-MyD88 inhibitors: cytotoxicity in CHO cells; inhibition, % at 4.98 µM; hit rate 39% among 680; luminescence; AID 588336; shares compounds with TLR9-MyD88 inh; in the data active means inhibition above about 11%
# NOD2-RIPK2 conf: NOD2-RIPK2 interaction inhibition confirmed; inhibition, % at 4.98 µM; CHO cells, NOD2-RIPK2 BLA complementation, CCF4 FRET; shares compounds with NOD2-RIPK2 inh; hit rate 70% among 1,200;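 active means mean inhibition across replicates above a set limit taken from the earlier primary screen, cut at about 21% in these data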
# BLA counter-2: NOD2-RIPK2 counterscreen BLA reporter activity. shares compounds with NOD2-RIPK2 inh. CHO BLA reporter, CCF4 FRET ratio. inhibition, % at 4.98 µM. hit rate 57% among 1,200. AID 624371;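 active means mean inhibition above the low-control mean inhibition plus three low-control SD, cut at about 11% in these data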
# A number is an active result; i = inactive; nt = no result given.
SMILES,TLR4-MyD88 BLA,NOD2-RIPK2 inh,IDE inh,TLR9-MyD88 inh,IDE cell activ,IDE inh confirm,HEK293 tox,others
COc1ccccc1-n1c(/C=C/c2ccc(O)cc2)nc2ccccc2c1=O,nt,i,90,i,i,128,i,
O=c1cc(C(F)(F)F)c2cc3c4c(c2o1)CCCN4CCC3,54,68,128,46,i,26,i,TLR4-MyD88 conf=49;BLA inhibitor ct=81;TLR9-MyD88 cf=51;BLA counter-1=55;TLR9 CHO cytotox=i;NOD2-RIPK2 conf=63;BLA counter-2=76
C[C@]12CCC3C(CC[C@H]4C[C@H](O)CC[C@]34C)C1C[C@@H](O)[C@@H]2O (some centres not stated),nt,i,i,i,i,nt,nt,
O=C1NC(=O)N(Cc2ccc(F)cc2)C(=O)/C1=C\C=C\c1ccco1,nt,i,19,i,i,i,i,
O=c1c2ccccc2nc(/C=C/c2ccccc2)n1-c1ccc(O)cc1,nt,i,i,i,i,nt,nt,
Cc1ccc(C(=O)C2(C)N(O)C(C)C(c3cccs3)=[N+]2[O-])cc1 (configuration not stated),i,i,i,i,i,nt,nt,
O=C(c1ccccc1)C1NC1c1ccccc1 (configuration not stated),nt,i,i,i,20,nt,nt,
Cc1cc2c(C(F)(F)F)cc(=O)oc2c2c1NCCC2,31,i,i,i,i,nt,nt,TLR4-MyD88 conf=54;BLA inhibitor ct=55
CCc1nc2ccccc2c(=O)n1-c1ccccc1OC,nt,i,nt,i,i,nt,nt,
Cn1c(O)c(C(c2ccccn2)c2c(O)n(C)c(=S)[nH]c2=O)c(=O)[nH]c1=S,i,i,i,i,i,nt,nt,
Cc1ccccc1-n1c(/C=C/c2ccccn2)nc2ccccc2c1=O,nt,i,i,i,i,nt,nt,
Cn1c(O)c(/C=C/C=Nc2ccccc2)c(=O)n(C)c1=S,i,i,27,i,i,45,i,
O=C1NC(=O)N(c2ccc3c(c2)OCO3)C(=O)/C1=C\c1ccc(N2CCCCC2)o1,i,i,19,i,i,21,i,
O=c1c2ccccc2nc(/C=C/c2ccc(O)cc2)n1-c1ccccc1O,nt,i,34,i,i,nt,nt,
CCN(C(=O)COC(=O)c1cc(C)n(C2CC2)c1C)c1ccccc1,nt,i,i,i,i,nt,nt,
C=CCN1C(=O)NC(=O)/C(=C/c2ccoc2)C1=O,i,i,19,i,i,i,i,
COC(=O)C[C@]1(C(=O)OC)CN(C#N)N(c2ccc(Cl)cc2)C12c1ccccc1-c1ccccc12,i,55,i,i,i,nt,nt,
Cc1cccc(-n2c(O)c(/C=C/C=Nc3ccccc3)c(=O)[nH]c2=O)c1,i,i,38,i,i,56,i,
CCN(CC)c1ccc(CNCCc2ccc(F)cc2)cc1,i,i,i,i,i,nt,nt,
O=c1c2ccccc2nc(/C=C/c2ccc(O)c(O)c2)n1-c1ccccc1,nt,i,170,i,i,102,i,
Oc1ccc2c3c1OC1c4[nH]c5ccccc5c4C[C@@]4(O)C(C2)N(CC2CC2)CC[C@]314 (some centres not stated),nt,i,i,i,i,nt,nt,
COc1cc(N2CCOCC2)ccc1/C=C1\C(=O)NC(=O)N(C2CCCCC2)C1=O,i,i,i,i,i,nt,nt,
c1ccc(C2CC3CC4(CCCC4)N2O3)cc1 (configuration not stated),i,i,i,i,18,nt,nt,
CCCCn1nnnc1C(c1cccc2ccccc12)N1CCC2(CC1)C(=O)NCN2c1ccccc1 (configuration not stated),nt,i,nt,nt,nt,nt,nt,
O=c1[nH]c2ccccc2n1C1CCN(C(c2ccccc2OC(F)(F)F)c2nnnn2-c2ccc3c(c2)OCCO3)CC1 (configuration not stated),nt,i,nt,nt,nt,nt,nt,
SMILES,TLR4-MyD88 BLA,NOD2-RIPK2 inh,IDE inh,TLR9-MyD88 inh,IDE cell activ,IDE inh confirm,HEK293 tox,others
COc1ccc(CN2C(=O)NC(=O)/C(=C/c3ccoc3)C2=O)cc1,nt,i,27,i,i,i,i,
N#CCN1CCN(c2ccc(C(F)(F)F)cc2)CC1,i,i,i,i,i,nt,nt,
O=C1NC(=S)SC1=Cc1ccc(N(CCCl)CCCl)cc1,nt,i,nt,i,i,nt,nt,
O=c1c2ccccc2nc(/C=C/c2ccccc2)n1-c1ccccc1O,nt,i,i,i,i,nt,nt,
COC(=O)[C@]12OC[C@]34C([C@@H](O)[C@@H]1O)[C@]1(C)CC(=O)C(O)=C(C)[C@@H]1C[C@H]3OC(=O)[C@H](O)[C@@H]24 (some centres not stated),nt,26,i,i,i,nt,nt,
O=C1NC(=O)N(c2cccc(Br)c2)C(=O)/C1=C/c1ccsc1,i,i,22,i,i,i,i,
Cc1ccc(N2C(=O)NC(=O)/C(=C/c3ccoc3)C2=O)cc1,nt,i,nt,i,i,nt,nt,
O=[N+]([O-])c1ccc(NCc2ccccc2)c2nonc12,i,nt,34,nt,nt,26,i,
COc1cc(/C=C/c2nc3ccccc3c(=O)n2-c2ccccc2O)ccc1O,nt,i,60,i,i,128,i,
Cc1ccccc1N1C(=O)NC(=O)/C(=C/c2ccc(N3CCOCC3)o2)C1=O,nt,i,27,i,i,19,i,
CC1(C)OC(c2ccccc2)=C/C(=C/C=C2C(=O)NC(=S)NC2=O)O1,67,nt,21,nt,nt,142,i,TLR4-MyD88 conf=63;BLA inhibitor ct=90
O=C1/C(=C/c2ccccc2)C[C@@]2(O)[C@H]3Cc4ccc(O)c5c4[C@@]2(CCN3CC2CC2)C1O5 (some centres not stated),nt,35,i,i,i,nt,nt,
COc1ccc(CN2C(=O)NC(=O)/C(=C/c3cc(OC)c(OC)c(OC)c3)C2=O)cc1,nt,i,i,i,i,nt,nt,
C/C(=N\N1CCCCC1)c1c(O)[nH]c(=O)[nH]c1=O,i,i,i,i,i,nt,nt,
O=[N+]([O-])c1ccc(N2CCCCCC2)c2nonc12,nt,i,i,i,i,nt,nt,

# High-throughput results: PubChem BioAssay, The Scripps Research Institute Molecular Screening Center
